In PubChem BioAssay (NCATS):
Inconclusive results are not listed. Where a call stands in place of a potency, no number is given. Unmarked numbers belong to inactive results. Active and inactive are the calls of the source. The call rests on the fitted dose curve; in most records, active means well fitted curve in the direction sought with a large enough effect; inconclusive means small, poorly fitted or top-dose-only effect, or another doubt; inactive means no such curve, though single readings can be large; an effect the other way counts as inactive or inconclusive.

Biological target: Cytochrome P450 3A7 (Homo sapiens) (UniProt P24462)
Sequence (P24462 whole entry, looked up): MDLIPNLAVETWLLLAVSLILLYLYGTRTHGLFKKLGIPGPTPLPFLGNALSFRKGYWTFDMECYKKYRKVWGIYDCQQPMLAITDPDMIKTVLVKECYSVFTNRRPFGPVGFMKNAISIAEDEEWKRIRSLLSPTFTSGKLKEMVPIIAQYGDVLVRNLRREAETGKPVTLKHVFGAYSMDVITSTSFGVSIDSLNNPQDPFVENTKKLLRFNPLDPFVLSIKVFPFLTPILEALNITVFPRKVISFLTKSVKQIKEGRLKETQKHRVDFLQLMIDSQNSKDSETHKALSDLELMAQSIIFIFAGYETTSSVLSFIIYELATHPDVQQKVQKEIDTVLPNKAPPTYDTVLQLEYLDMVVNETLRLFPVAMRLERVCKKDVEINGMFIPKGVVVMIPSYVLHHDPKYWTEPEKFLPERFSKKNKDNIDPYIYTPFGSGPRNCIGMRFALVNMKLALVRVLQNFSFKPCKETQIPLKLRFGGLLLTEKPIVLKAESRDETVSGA
Experiment: Cytochrome P450 family 3 subfamily A member 7 (CYP3A7) small molecule antagonists: luciferase biochemical qHTS assay (AID 1963596); further: nearly all actives have a fitted effect of over 40% in size
Conditions: P450-Glo CYP3A7 enzyme luminescence, 1 h; series mostly up to 57.4 µM
Outline: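 Luminescence read-out (relative luminescence units) after 20 min with detection reagent, which stops the reaction. Enzyme, proluciferin substrate and compound preincubated 10 min, RT; NADPH regeneration system then started 1 h reaction. Ketoconazole as positive control.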

SMILES | Potency | activity change, negative = inhibition
NC(N)=NC(N)=NCCc1ccccc1 | inactive | 
CC1CN(c2cc3c(cc2F)c(=O)c(C(=O)O)cn3-c2ccc(F)cc2F)CCN1 (stereo unspecified) |  | 17% [at 4.83 µM]
N#CSCC(=O)O | inactive | 
CC(C)c1cc2c(cc1S(=O)(=O)O)[C@@]1(C)CCC[C@@](C)(C(=O)O)[C@@H]1CC2 | inactive | 
Nc1nc2ncc(CNc3ccc(C(=O)N[C@@H](CCC(=O)O)C(=O)O)cc3)nc2c(=O)[nH]1 | inactive | 
Cc1cc(=O)oc2cc(O[C@@H]3SC[C@@H](O)[C@H](O)[C@H]3O)ccc12 | inactive | 
N#CCC(=O)NN | inactive | 
CN(C)C/C=C(/c1ccc(Br)cc1)c1cccnc1 | inactive | 
COc1cc(C(=O)NCCCCCC(=O)O)cc(OC)c1OC | inactive | 
Cc1cn([C@H]2C[C@H](F)[C@@H](CO)O2)c(=O)[nH]c1=O | inactive | 
COc1ccc(CN(CCN(C)C)c2ccccn2)cc1 | inactive | 
OC1(c2ccccc2)CCNCC1 | inactive | 
O=C(O)c1ccc[n+]([O-])c1 | inactive | 
O=C1CC2(CCCC2)CC(=O)N1 | inactive | 
CN1Cc2cc(C(=O)N3CCC(C4CCNCC4)CC3)ccc2NC(CC(=O)O)C1=O (stereo unspecified) | inactive | 
Cc1cc(C)cc(NC(=O)Cc2ccc(OC(C)(C)C(=O)O)cc2)c1 | inactive | 
CN(C)CCN1CCN(c2cccc(Cl)c2)C1=O | inactive | 

Test system: not listed separately
Experiment: Viability qHTS for spleen associated tyrosine kinase inhibitor (SYKi) naive MV4-11 cells (AID 1963823); further: nearly all actives have a fitted effect of over 40% in size; further: potency means the concentration at half of the fitted maximal effect
Conditions: MV4-11 AML viability, CellTiter-Glo luminescence, 72 h; series mostly up to 45 µM
Outline: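 CellTiter-Glo luminescence, 10 min room-temperature incubation, gave viability. Cells: naive MV4-11 (500/well), treated 72 hr at 37 C, 5% CO2.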

SMILES | Potency | viability (% of control)
C[C@H](NC(CCc1ccccc1)C(=O)O)C(=O)N1CCC[C@H]1C(=O)O (stereo partly specified) | inactive | 
CCc1cccc(CC)c1NC(=O)CN(CC(=O)O)CC(=O)O | inactive | 
O=C1Nc2cc(Cl)ccc2Oc2ccccc21 | inactive | 
O=C(NCN1CCOCC1)c1cnccn1 | inactive | 
O=C(O)[C@H](O)[C@@H](O)[C@H](O[C@@H]1O[C@H](CO)[C@H](O)[C@H](O)[C@H]1O)[C@H](O)CO | inactive | 
COc1cc(C(=O)N2CCOCC2)cc(OC)c1OC | inactive | 
N[C@H]1C(O)O[C@H](CO)[C@@H](O)[C@@H]1O (stereo partly specified) | inactive | 
Cc1ccc(S(=O)(=O)NC(=O)NC2CCCCC2)cc1 | inactive | 
CCCCCC(N)=O | inactive | 
OC1C(O)C(O)C(O)C(O)C1O (stereo unspecified) | inactive | 
CCN1CCCC1=O | inactive | 
Cc1c(C(C)C)c(=O)n(-c2ccccc2)n1C | inactive | 
COc1cc2c3cc1Oc1cc(ccc1O)C[C@@H]1c4c(cc(OC)c(O)c4Oc4ccc(cc4)C[C@@H]3N(C)CC2)CC[N+]1(C)C | inactive | 
CC(=O)OCC(=O)NCCCOc1cccc(CN2CCCCC2)c1 | inactive | 
O=C(O)CCCCC1CCSS1 (stereo unspecified) | inactive | 
NC(CO)(CO)CO | inactive | 
CC1(C)OC(=O)Nc2ccc(Br)cc21 | inactive | 
CC(=O)NCCCCCC(=O)O | inactive | 
CCN(CC)CC1CCCCN1CC(=O)N1c2ccccc2C(=O)Nc2cccnc21 (stereo unspecified) | inactive | 
NC(N)=NS(=O)(=O)c1ccc(N)cc1 | inactive | 

SMILES | Potency | viability (% of control)
C[C@H]1[C@H](NC(=O)/C(=N/OC(C)(C)C(=O)O)c2csc(N)n2)C(=O)N1S(=O)(=O)O (stereo in doubt) | inactive | 
NC(N)=NC(N)=NCCc1ccccc1 | 11.8 µM (active) | 
CC1CN(c2cc3c(cc2F)c(=O)c(C(=O)O)cn3-c2ccc(F)cc2F)CCN1 (stereo unspecified) |  | 91.3% [at 4.97 µM]
N#CSCC(=O)O | inactive | 
CC(C)c1cc2c(cc1S(=O)(=O)O)[C@@]1(C)CCC[C@@](C)(C(=O)O)[C@@H]1CC2 | inactive | 
Nc1nc2ncc(CNc3ccc(C(=O)N[C@@H](CCC(=O)O)C(=O)O)cc3)nc2c(=O)[nH]1 | inactive | 
Cc1cc(=O)oc2cc(O[C@@H]3SC[C@@H](O)[C@H](O)[C@H]3O)ccc12 | inactive | 
N#CCC(=O)NN | inactive | 
CN(C)C/C=C(/c1ccc(Br)cc1)c1cccnc1 | inactive | 
COc1cc(C(=O)NCCCCCC(=O)O)cc(OC)c1OC | inactive | 
Cc1cn([C@H]2C[C@H](F)[C@@H](CO)O2)c(=O)[nH]c1=O | inactive | 
COc1ccc(CN(CCN(C)C)c2ccccn2)cc1 | 16.8 µM (active) | 
OC1(c2ccccc2)CCNCC1 | inactive | 
O=C(O)c1ccc[n+]([O-])c1 | inactive | 
O=C1CC2(CCCC2)CC(=O)N1 | inactive | 
CN1Cc2cc(C(=O)N3CCC(C4CCNCC4)CC3)ccc2NC(CC(=O)O)C1=O (stereo unspecified) | inactive | 
Cc1cc(C)cc(NC(=O)Cc2ccc(OC(C)(C)C(=O)O)cc2)c1 | inactive | 
CN(C)CCN1CCN(c2cccc(Cl)c2)C1=O | inactive | 

Test system: not listed separately
Experiment: Cellular viability qHTS for adrenocortical cancer (ACC) cell line SW-13 (AID 1963989);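 further: cells grown in serum-free medium with ITS supplement; nearly all actives have a fitted effect of over 65% in size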
Conditions: SW-13 ACC cells viability, CellTiter-Glo, 48 h; activity (max response): active compounds read low
Outline: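 Here, serum-free SW-13 cultures were dosed up to 46 uM. Following 48 h, ATP-dependent luminescence (CellTiter-Glo) reported viable cells, and logistic modeling produced IC50 values.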

SMILES | activity (max response)
C[C@H](NC(CCc1ccccc1)C(=O)O)C(=O)N1CCC[C@H]1C(=O)O (stereo partly specified) | 8.08%
CCc1cccc(CC)c1NC(=O)CN(CC(=O)O)CC(=O)O | 1.3%
O=C1Nc2cc(Cl)ccc2Oc2ccccc21 | -3.37%
O=C(NCN1CCOCC1)c1cnccn1 | -5.4%
O=C(O)[C@H](O)[C@@H](O)[C@H](O[C@@H]1O[C@H](CO)[C@H](O)[C@H](O)[C@H]1O)[C@H](O)CO | 9.39%
COc1cc(C(=O)N2CCOCC2)cc(OC)c1OC | 1.89%
N[C@H]1C(O)O[C@H](CO)[C@@H](O)[C@@H]1O (stereo partly specified) | -3.76%
Cc1ccc(S(=O)(=O)NC(=O)NC2CCCCC2)cc1 | 8.41%
OC1C(O)C(O)C(O)C(O)C1O (stereo unspecified) | -3.11%
Cc1c(C(C)C)c(=O)n(-c2ccccc2)n1C | -5.23%
COc1cc2c3cc1Oc1cc(ccc1O)C[C@@H]1c4c(cc(OC)c(O)c4Oc4ccc(cc4)C[C@@H]3N(C)CC2)CC[N+]1(C)C | -1.9%
CC(=O)OCC(=O)NCCCOc1cccc(CN2CCCCC2)c1 | 3.89%
O=C(O)CCCCC1CCSS1 (stereo unspecified) | 9%
NC(CO)(CO)CO | 12.7%
CC1(C)OC(=O)Nc2ccc(Br)cc21 | 14.6%
CC(=O)NCCCCCC(=O)O | -2.94%
NC(N)=NS(=O)(=O)c1ccc(N)cc1 | 7.35%

SMILES | activity (max response)
C[C@H]1[C@H](NC(=O)/C(=N/OC(C)(C)C(=O)O)c2csc(N)n2)C(=O)N1S(=O)(=O)O (stereo in doubt) | 8.46%
NC(N)=NC(N)=NCCc1ccccc1 | -8.99%
CC1CN(c2cc3c(cc2F)c(=O)c(C(=O)O)cn3-c2ccc(F)cc2F)CCN1 (stereo unspecified) | -5.86%
N#CSCC(=O)O | 4.51%
CC(C)c1cc2c(cc1S(=O)(=O)O)[C@@]1(C)CCC[C@@](C)(C(=O)O)[C@@H]1CC2 | 15.8%
Nc1nc2ncc(CNc3ccc(C(=O)N[C@@H](CCC(=O)O)C(=O)O)cc3)nc2c(=O)[nH]1 | 12.3%
Cc1cc(=O)oc2cc(O[C@@H]3SC[C@@H](O)[C@H](O)[C@H]3O)ccc12 | 12.3%
N#CCC(=O)NN | 8.55%
CN(C)C/C=C(/c1ccc(Br)cc1)c1cccnc1 | 3.23%
COc1cc(C(=O)NCCCCCC(=O)O)cc(OC)c1OC | 6.24%
Cc1cn([C@H]2C[C@H](F)[C@@H](CO)O2)c(=O)[nH]c1=O | 3.39%
OC1(c2ccccc2)CCNCC1 | 4.15%
O=C1CC2(CCCC2)CC(=O)N1 | 11.4%
CN1Cc2cc(C(=O)N3CCC(C4CCNCC4)CC3)ccc2NC(CC(=O)O)C1=O (stereo unspecified) | 10.5%
Cc1cc(C)cc(NC(=O)Cc2ccc(OC(C)(C)C(=O)O)cc2)c1 | 8.53%
CN(C)CCN1CCN(c2cccc(Cl)c2)C1=O | 10.1%
